The values that follow come from PubChem BioAssay (NCI).

Test systems include NCI-H23 lung; NCI-H226 lung; HOP-62 NSCLC; NCI-H460 lung; HOP-92 NSCLC; NCI-H522 lung; A549/ATCC NSCLC; 786-0 renal; COLO 205 colon.
What all share (assay): NCI-60 one-dose screen, 48 h (100 = growth as untreated, 0 = no growth, -100 = all killed)
Holding throughout (conditions): 10 µM

Compounds without any hit were thinned out: in the full panel of roughly 83,000, 20% have a hit.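 Single-concentration screen, 48 h exposure, 96-well plates. Endpoint: percent growth. Below 10 = active.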 Values without a mark were called inactive. Active and inactive are the calls of the source.

Regarding `CN(C)CCN(Cc1ccccc1)c1ccc2ccccc2n1`, the growth with NCI-H23 lung is 97.6%; in the assay with NCI-H226 lung it was 111%; with HOP-62 NSCLC, 88.4%; in the assay on NCI-H460 lung, 96.9%; in the assay with HOP-92 NSCLC, 75.6%; in the assay on NCI-H522 lung it was 96.7%. Moreover, the growth was 95.6% in the assay with A549/ATCC NSCLC, 93.9% in the assay with 786-0 renal and 89.5% in the assay with COLO 205 colon.

With `Nc1nccc(OCCO)n1`, the growth is 99.8% with NCI-H23 lung; 96.1% in the assay on NCI-H226 lung; 94% with HOP-62 NSCLC; 108% in the assay with NCI-H460 lung; 113% in the assay with HOP-92 NSCLC; 90.7% in the assay with NCI-H522 lung. Besides, the growth was 97.4% in the assay on A549/ATCC NSCLC, 102% in the assay with 786-0 renal and 110% in the assay with COLO 205 colon.

As to `CS(=O)(=O)c1nccc(-c2c(-c3cccc(O)c3)nc3sccn23)n1`, the growth with NCI-H23 lung was 109%; in the assay on NCI-H226 lung, 95.4%; with HOP-62 NSCLC, 95.9%; in the assay with NCI-H460 lung it was 97.4%; with HOP-92 NSCLC, 29.8%; in the assay with NCI-H522 lung, -2.17% (active). The growth with A549/ATCC NSCLC is 97.5%; in the assay on 786-0 renal, 77.2%; in the assay on COLO 205 colon, 114%.

With `O=C(CCCCC(=O)Oc1c(Cl)cc(Cl)cc1[N+](=O)[O-])Oc1c(Cl)cc(Cl)cc1[N+](=O)[O-]`, the growth in the assay with NCI-H23 lung was 96.5%; in the assay with NCI-H226 lung, 106%; in the assay with HOP-62 NSCLC, 102%; with NCI-H460 lung, 106%; in the assay with HOP-92 NSCLC it was 118%; in the assay on NCI-H522 lung, 89.5%. In addition, the growth in the assay with A549/ATCC NSCLC is 103%; with 786-0 renal, 101%; with COLO 205 colon, 121%.

As to `NS(=O)(=O)Oc1ccc(NC(=O)C2CCCCCC2)cc1`, the growth with NCI-H23 lung is 97.4%; in the assay with NCI-H226 lung it was 100%; in the assay on HOP-62 NSCLC, 99.3%; in the assay on NCI-H460 lung, 106%; with HOP-92 NSCLC, 98.9%; with NCI-H522 lung, 95.6%. The figures for the growth with A549/ATCC NSCLC, in the assay on 786-0 renal and in the assay on COLO 205 colon were 96%, 107% and 112%, respectively.

For `COc1ccc(-c2cc(-c3ccccc3)nc(SCCCCCCC(=O)NO)n2)cc1`, the growth in the assay with NCI-H23 lung was 50.9%; with NCI-H226 lung, 72.3%; in the assay on HOP-62 NSCLC it was 57.2%; in the assay with NCI-H460 lung it was 36%; in the assay with HOP-92 NSCLC, 49.3%; with NCI-H522 lung, 18.8%. Besides, the growth in the assay on A549/ATCC NSCLC was 50.1%; in the assay with 786-0 renal it was 79.8%; in the assay with COLO 205 colon, 44.8%.

Regarding `CC(C)N(CCOc1ccc(-c2nc3sccn3c2-c2ccnc(S(C)(=O)=O)n2)cc1)C(C)C`, the growth in the assay with NCI-H23 lung was 90.3%; with NCI-H226 lung, 87.7%; in the assay with HOP-62 NSCLC, 85.2%; in the assay on NCI-H460 lung, 102%; in the assay with HOP-92 NSCLC, 29.6%; in the assay on NCI-H522 lung, -26.9% (active). The growth in the assay with A549/ATCC NSCLC is 105%; with 786-0 renal it was 77.6%; with COLO 205 colon, 86.8%.

Take `O=C(CC(CC(=O)c1ccccc1)c1ccccc1O)c1ccccc1`: the growth was 92.8% with NCI-H23 lung; 87.8% with NCI-H226 lung; 85.8% in the assay on HOP-62 NSCLC; 93% with NCI-H460 lung; 88.9% with HOP-92 NSCLC; 89.3% with NCI-H522 lung. Further, the growth with A549/ATCC NSCLC is 93%; in the assay with 786-0 renal, 96.5%; in the assay with COLO 205 colon it was 106%.

Consider `CCOC(=O)c1cc(C(=O)c2cc(OC)cc(OC)c2)n2nc(C)ccc12`, for which the growth in the assay on NCI-H23 lung was 37.2%; with NCI-H226 lung, 78.6%; in the assay with HOP-62 NSCLC, 48.4%; with NCI-H460 lung, 10.8%; with HOP-92 NSCLC it was 13.9%; with NCI-H522 lung, -10.9% (active). Also, the values for the growth in the assay with A549/ATCC NSCLC, with 786-0 renal and with COLO 205 colon were 26.9%, 34.4% and -11.5% (active), respectively.

For `Cc1ccc(C(C)C)c(O)c1NC(=O)OC(C)C`, the growth in the assay with NCI-H23 lung is 96.2%; with NCI-H226 lung, 99.4%; with HOP-62 NSCLC, 91.6%; in the assay on NCI-H460 lung, 102%; in the assay on HOP-92 NSCLC, 75.7%; in the assay on NCI-H522 lung, 84.8%. The growth is 104% in the assay on A549/ATCC NSCLC, 92.3% in the assay on 786-0 renal and 99.6% in the assay on COLO 205 colon.

For `Cc1nn(-c2ccc(-c3ccc(OC(F)(F)F)cc3)cc2)c2nc(Cc3ccccc3)nc(N)c12`, the growth is 64.9% in the assay with NCI-H23 lung; 42.5% with NCI-H226 lung; 45.9% with HOP-62 NSCLC; 3.39% (active) in the assay with NCI-H460 lung; 59% in the assay with HOP-92 NSCLC; 73.7% in the assay with NCI-H522 lung. In addition, the values for the growth with A549/ATCC NSCLC, in the assay on 786-0 renal and in the assay with COLO 205 colon were 16.7%, 5.79% (active) and 65.2%, respectively.

Turning to `CCOC(=O)c1cc(C(=O)c2ccc(OC)c(OC)c2)n2ccncc12`, the growth in the assay with NCI-H23 lung was 97.4%; in the assay on NCI-H226 lung, 101%; in the assay on HOP-62 NSCLC it was 106%; in the assay on NCI-H460 lung, 106%; with HOP-92 NSCLC it was 94.9%; with NCI-H522 lung, 74%. Besides, the growth with A549/ATCC NSCLC is 99.3%; in the assay on 786-0 renal it was 106%; with COLO 205 colon, 115%.

Take `COc1ccc(-c2cc(-c3ccccc3)nc(SCCCC(=O)NO)n2)cc1`: the growth in the assay on NCI-H23 lung was -33.3% (active); in the assay with NCI-H226 lung, -8.31% (active); in the assay on HOP-62 NSCLC, -20% (active); in the assay with NCI-H460 lung, -10.3% (active); in the assay with HOP-92 NSCLC, -13.4% (active); with NCI-H522 lung it was -7.67% (active). The growth with A549/ATCC NSCLC is -2.46% (active); with 786-0 renal it was -13.5% (active); in the assay with COLO 205 colon, -22.6% (active).

`CN(C)CCCOc1ccccc1NC1=C(Cl)C(=O)C(Nc2ccccc2OCCCN(C)C)=C(Cl)C1=O`: the growth in the assay on NCI-H23 lung was -48.5% (active); with NCI-H226 lung, -81% (active); with HOP-62 NSCLC it was -96.9% (active); in the assay on NCI-H460 lung it was -20.6% (active); in the assay on HOP-92 NSCLC, -57.1% (active); in the assay with NCI-H522 lung it was -67.2% (active). Besides, the values for the growth with A549/ATCC NSCLC, with 786-0 renal and with COLO 205 colon were -55.6% (active), -95.4% (active) and -64.9% (active), respectively.

For `CCOC(=O)C1C(C(=O)OCC)C2C(=O)C3C(C(=O)OCC)C(C(=O)OCC)C3C(=O)C12` (stereo not drawn), the growth in the assay on NCI-H23 lung was 98.9%; in the assay on NCI-H226 lung, 100%; in the assay on HOP-62 NSCLC, 96.2%; in the assay with NCI-H460 lung it was 103%; in the assay with HOP-92 NSCLC, 104%; with NCI-H522 lung, 104%. The growth in the assay on A549/ATCC NSCLC is 100%; with 786-0 renal it was 103%; in the assay with COLO 205 colon, 120%.

Regarding `C#CCOc1c(OC)cc(C(=O)/C(C)=C/c2cccc(N=[N+]=[N-])c2)cc1OC`, the growth in the assay on NCI-H23 lung is 36.4%; in the assay with NCI-H226 lung it was 68.9%; in the assay on HOP-62 NSCLC, 36%; in the assay with NCI-H460 lung, 16.7%; in the assay on HOP-92 NSCLC, 63.1%; with NCI-H522 lung, -48.6% (active). Besides, the growth in the assay on A549/ATCC NSCLC was 18.8%; with 786-0 renal, 23.7%; in the assay on COLO 205 colon, -31.8% (active).

As for `O=C(O)COc1c(Cl)cc([N+](=O)[O-])cc1Cl`, the growth with NCI-H23 lung was 99%; in the assay on NCI-H226 lung it was 96.4%; with HOP-62 NSCLC, 88.8%; in the assay on NCI-H460 lung, 109%; in the assay on HOP-92 NSCLC it was 78.5%; with NCI-H522 lung, 76.8%. Further, the growth with A549/ATCC NSCLC was 81.7%; in the assay with 786-0 renal it was 88.6%; with COLO 205 colon it was 102%.
